Assay outcomes (PubChem BioAssay)
p53 reactivator – mutant p53 re-activation in reporter cells; H1299 p53-A138V BP100-luciferase reporter, luminescence, 24 h; Potency, µM (doses to about 92.2 µM), without a hit: at the top dose activity change, positive = activation, actives largely listed as activators; 0.063% of 320,000 active; note: potency is the fitted concentration of half-maximal effect; % of control where 0% means no effect; nearly all actives have a fitted effect of over 45% in size
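p53-null H1299 cells stably carrying temperature-sensitive p53-A138V and a BP100-luciferase reporter were pinned with compounds (4-point, 1:5 series) and held 24 hrs at 37 deg C. Luminescence was read 10 min after detection reagent.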
RORg inh – ROR gamma (mouse) transcription inhibition; AID 2551; 5.4% of 310,000 active; Potency, µM (doses to about 53.6 µM), inactives show at the highest dose activity change, negative = inhibition, actives largely listed as inhibitors; Drosophila S2 Gal4-RORgamma UAS-luciferase reporter, 20 h; note: potency is the fitted concentration of half-maximal effect; % is set by controls: 0 for no effect and ±100 for the full control effect; nearly all actives have a fitted effect of over 60% in size
Target sequence (P51450 whole entry, looked up, the tested form may be a part): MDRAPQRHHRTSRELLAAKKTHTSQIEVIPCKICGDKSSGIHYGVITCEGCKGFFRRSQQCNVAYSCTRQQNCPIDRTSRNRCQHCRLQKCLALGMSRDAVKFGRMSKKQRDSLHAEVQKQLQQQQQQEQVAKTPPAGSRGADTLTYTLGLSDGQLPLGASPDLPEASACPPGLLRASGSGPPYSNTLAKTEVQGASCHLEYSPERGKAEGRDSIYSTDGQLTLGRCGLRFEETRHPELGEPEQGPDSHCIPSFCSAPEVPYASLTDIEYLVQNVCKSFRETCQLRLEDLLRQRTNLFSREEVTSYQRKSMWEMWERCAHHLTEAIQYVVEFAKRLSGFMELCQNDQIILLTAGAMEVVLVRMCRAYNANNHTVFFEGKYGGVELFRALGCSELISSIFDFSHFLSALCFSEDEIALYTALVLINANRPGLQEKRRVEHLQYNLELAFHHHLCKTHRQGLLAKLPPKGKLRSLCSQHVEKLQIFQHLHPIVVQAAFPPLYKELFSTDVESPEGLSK
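In this cell-based reporter format, copper sulfate (700 uM final) drives Gal4–ROR gamma fusion expression from a metallothionein promoter in Drosophila Schneider cells; compounds preincubated 1 hr, reporter read after 20 hr at ambient temperature.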
BRCA1 expr act – activators of BRCA1 expression. 1.1% of 380,000 active. Potency, µM (titrated, usually from 46.1 µM), without a hit: top-dose activation, hits mostly activators. AID 624202. MCF7-BRCA1-FFLuc reporter, luminescence, 48 h; response scale: scaled: vehicle 0%, 10 µM genistein 100%; note: potency is the fitted concentration of half-maximal effect; nearly all actives have a fitted effect of over 80% in size
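Reporter cells (MCF7, BRCA1 promoter-firefly luciferase) received library compounds across a concentration series for 48 h. End-point luminescence was measured and concentration-effect curves derived after normalization.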
VP16 counter – counter-screen for ROR gamma inhibitors: Gal4-VP16 reporter | 3.5% of 310,000 active | Drosophila S2 Gal4-VP16 UAS-luciferase, luminescence, 20 h | AID 2546 | Potency, µM (titrated, usually from 53.6 µM), inactives show top-dose activity, negative = inhibition, hits mostly inhibitors;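 note: Gal4-VP16 expression switched on by copper sulfate through the metallothionein promoter; potency is the fitted concentration of half-maximal effect; % is set by controls: 0 for no effect and ±100 for the full control effect; nearly all actives have a fitted effect of over 50% in size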
ELG1 DNA repair – blocks ELG1-dependent DNA repair in HEK293T cells; HEK293T ELG1-luciferase reporter, luminescence, 16 h; DNA damage induced by 5-fluorouridine; Potency, µM (series often up to 46.1 µM), for inactives: at the highest dose activity change, negative = inhibition, hits mostly inhibitors; 2.3% of 330,000 active; note: potency is the fitted concentration of half-maximal effect; % is set by controls: 0 for no effect and ±100 for the full control effect; nearly all actives have a fitted effect of over 55% in size
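DMSO vehicle served as the neutral condition. Each well held 2,000 cells given 5-fluorouridine plus compound; after 16 hr at 37 °C/5% CO2, ONE-Glo was added and luciferase measured 30 min later.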
Giardia kill – Giardia lamblia killing; Giardia lamblia trophozoite viability; activity change, % at 7.66 µM, hits read low; 0.15% of 340,000 active; in the data active = activity change below about -80%; inconclusive = between about -30% and that limit;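 note: parasites exposed to compound for two days anaerobically before the ATP read; % is set by controls: 0 for no effect and ±100 for the full control effect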
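Viability, read as ATP luminescence: trophozoites at 100 cells/well, compound added, 48 hrs anaerobic at 37 deg C, then 15-30 min room-temperature development before reading.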
* hit, by the source's call; ? = inconclusive; · = no result shown. This is a sample that favours compounds with a hit; in the whole collection about 7.6% have one here. Unless noted, calls come from the whole dose curve; as a rule, active = well fitted curve in the direction sought with a large enough effect; inconclusive = small, poorly fitted or top-dose-only effect, or another doubt; inactive = no such curve, though single readings can be large; an effect the other way counts as inactive or inconclusive.

SMILES	p53 reactivator	RORg inh	BRCA1 expr act	VP16 counter	ELG1 DNA repair	Giardia kill
O=C1CSc2ccc(C(=O)NCCc3ccc(Cl)cc3Cl)cc2N1	-2%	·	-5%	·	26µM*	-1
Cc1ccc(-n2c(C)c([N+](=O)[O-])c3ccc(O)c(CN(C)C)c32)cc1	17%	-1%	-10%	13%	?	-5
COc1ccc(-c2nc3ccccc3n2OC(C)C(=O)O)cc1 (centres undefined)	16%	-16%	-2%	-15%	?	-10
Cc1cc(NC(=O)c2ccc(Cl)cc2)n(CCOC(=O)c2ccc(Cl)cc2)n1	-15%	?	-6%	16µM*	-14%	5
CC1(C)CC(=O)C2=C(C1)N(c1ccc(F)cc1)C(=O)NC2(C(F)(F)F)C(F)(F)F	2%	11µM*	9%	-7%	-3%	9
COc1ccnc2c1c(=O)n(Cc1cccc(Cl)c1)c(=O)n2C	-1%	7%	-18%	2%	13%	34
Fc1ccc(-c2nnc(Cc3nnc(-c4ccc(F)cc4)o3)o2)cc1	-7%	5µM*	1%	?	-15%	-3
COc1ccc(-c2c3c([nH]c(=S)c2C#N)CCC3)cc1	13%	-100%	-19%	?	4%	3
COc1ccc(C2=NN(c3ccc(C(=O)O)cc3)C(c3ccc(OC)c(OC)c3)C2)cc1 (centres undefined)	11%	7.1µM*	?	-15%	?	-13
CN1C(=O)c2cccc(NCCCN3C(=O)c4ccccc4C3=O)c2C1=O	-2%	4%	-1%	-9%	8%	8
COc1cc(/C=N/NC(=O)c2ccc3ccccc3c2)ccc1Oc1ccc([N+](=O)[O-])cn1	-19%	?	7%	14%	16µM*	15
O=C(NCc1cccs1)C1CC(c2ccc(F)cc2)=NO1 (centres undefined)	28%	13%	?	8%	?	16
COc1cc(OC)cc(C(=O)NC(=S)N(Cc2ccccc2)C(C)C)c1	0%	0.5µM*	-20%	0.89µM*	?	-4
O=C(c1ccccc1)c1ccc(N2CCN(C(=O)c3cccc(F)c3F)CC2)c(F)c1	-16%	?	-20%	13µM*	-13%	9
Cc1ccsc1C(=O)OCC(=O)NC1CCCCC1C (centres undefined)	5%	·	3%	·	?	-13
N#Cc1c(N2CCCC2)nc(N)c2c(N)nc(N3CCCC3)cc12	?	8.9µM*	-33%	-6%	?	-6
C=CC[C@@H](CC(=O)N(CCO)Cc1ccccc1)C(=O)NC[C@H](OC(=O)[C@@H](CC=C)Cc1ccc(F)cc1)c1ccccc1	-14%	·	-68%	·	5.8µM*	-27
CC(C)c1ccc(C2(C)NC(=O)N(C(C)C(=O)Nc3ccc(N4CCOCC4)cc3)C2=O)cc1 (centres undefined)	3%	·	-35%	·	-19%	14
CCN1C(=NCCOC)N[C@@H](c2cccs2)C(C(=O)OC)=C1C	8%	-9%	-1%	-4%	-11%	5
Cc1ccc(C(=O)Cn2nnc3ccccc32)cc1	22%	-15%	4.5µM*	3%	?	-25
C#CC(C)(C)NC(=O)c1ccc(-c2ccccc2F)cc1	0%	22%	13µM*	?	?	16
COc1ccc(C(=O)Oc2c(OC)cc(C(=S)N3CCOCC3)cc2OC)cc1	?	36%	-14%	0%	?	6
Cc1nnc(N/N=C/c2ccco2)n1N	-14%	11µM*	-6%	13µM*	1%	22
OCCN(CCO)c1ccc(C(c2ccccc2Cl)c2ccc(N(CCO)CCO)cc2Cl)c(Cl)c1	-12%	14µM*	-88%	?	16%	9
O=C(O)c1ccccc1NC(c1ccccc1)c1ccc2cccnc2c1O (centres undefined)	·	·	-85%	·	·	-7
O=C(Nc1ccc2oc(=O)ccc2c1)c1cc2ccccc2o1	?	-3%	2.5µM*	2%	?	-11
Cc1cc([N+](=O)[O-])nn1CC(=O)NNC(=S)Nc1ccc(Cl)cc1	14%	16µM*	-27%	?	-5%	-6
CN(C)c1ncnc2c1ncn2CCn1cnc2c(N(C)C)ncnc21	·	·	-4%	·	·	0
OCCNC(=S)Nc1ccc(Oc2ccccc2)cc1	11%	-26%	10%	21%	-22%	21
